# Results reported in the supplement of paper PMC8975748.
# Structures can show the parent of a compound that is named as a salt.
# Tested on: Saccharomyces cerevisiae BY4741 SeMeCo community
# Experiment: z-score of subpopulation abundance vs DMSO median, subpopulation auxotrophic for HL; higher = larger share of this subpopulation than in DMSO controls
# Details: 10 µM; 24 h; SM minimal medium; subpopulation (auxotrophy): HL
# Method: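 Fluorescent four-plasmid SeMeCo (self-establishing metabolically cooperating S. cerevisiae BY4741 community; plasmids pH-mRuby2, pL-mWasabi, pU-eCFP, pM-TagRFP657) was grown 24 h in minimal SM medium with each Selleck FDA-approved drug at 10 µM in 384-well plates. Cells were fixed and imaged by high-content confocal microscopy. For each auxotrophic subpopulation (and the prototroph), a z-score gives the deviation from the DMSO vehicle-control population median.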
row,SMILES,z-score of subpopulation abundance
1,Nc1nnc(-c2cccc(Cl)c2Cl)c(N)n1 [Lamotrigine],1.44
2,CCCCCOc1ccc(-c2cc(-c3ccc(C(=O)N[C@H]4C[C@@H](O)[C@@H](O)NC(=O)[C@@H]5[C@@H](O)[C@@H](C)CN5C(=O)[C@H]([C@H](O)CC(N)=O)NC(=O)[C@H]([C@H](O)[C@@H](O)c5ccc(O)c(OS(=O)(=O)O)c5)NC(=O)[C@@H]5C[C@@H](O)CN5C(=O)[C@H]([C@@H](C)O)NC4=O)cc3)no2)cc1 [Micafungin Sodium],42.5
3,NC(=O)Cc1cccc(C(=O)c2ccccc2)c1N [Nepafenac],0.69
4,CCOC(=O)C1=C(COCCN)NC(C)=C(C(=O)OC)C1c1ccccc1Cl (stereo not given) [Amlodipine],5.86
5,Nc1cc(C(Cl)=C(Cl)Cl)c(S(N)(=O)=O)cc1S(N)(=O)=O [Clorsulon],0.48
6,C#CCN(C)Cc1ccccc1 [Pargyline hydrochloride],-0.44
7,C#CCN[C@@H]1CCc2ccccc21 [Rasagiline],-0.5
8,CCN(CC)CCNC(=O)c1cc(Cl)c(N)cc1OC [Metoclopramide],-0.39
9,Cc1ccccc1C(OCCN(C)C)c1ccccc1 (stereo not given) [Orphenadrine Citrate],-1.07
10,CCCCCCCCCC(=O)N[C@@H](Cc1c[nH]c2ccccc12)C(=O)N[C@H](CC(N)=O)C(=O)N[C@@H](CC(=O)O)C(=O)N[C@@H]1C(=O)NCC(=O)N[C@@H](CCCN)C(=O)N[C@@H](CC(=O)O)C(=O)N[C@H](C)C(=O)N[C@@H](CC(=O)O)C(=O)NCC(=O)N[C@H](CO)C(=O)N[C@@H]([C@H](C)CC(=O)O)C(=O)N[C@@H](CC(=O)c2ccccc2N)C(=O)O[C@@H]1C [Daptomycin],2.68
11,CC[C@@H]1/C=C(\C)C[C@H](C)C[C@H](OC)[C@H]2O[C@@](O)(C(=O)C(=O)N3CCCC[C@H]3C(=O)O[C@H](/C(C)=C/[C@@H]3CC[C@H](Cl)[C@H](OC)C3)[C@H](C)[C@@H](O)CC1=O)[C@H](C)C[C@@H]2OC [Pimecrolimus],4.57
12,CCc1nn(CCCN2CCN(c3cccc(Cl)c3)CC2)c(=O)n1CCOc1ccccc1 [Nefazodone hydrochloride],0.71
13,COCCCN1CCC(NC(=O)c2cc(Cl)c(N)c3c2OCC3)CC1 [Prucalopride],-0.99
14,CO/N=C(\C(=O)N[C@@H]1C(=O)N2C(C(=O)O)=CCS[C@H]12)c1csc(N)n1 [Ceftizoxime],-0.85
15,Cc1cccc(C)c1NC(=O)C1CCCCN1C (stereo not given) [Mepivacaine],-0.24
16,C=C[C@]1(C)C[C@@H](OC(=O)CS[C@@H]2C[C@H]3CC[C@@H](C2)N3C)[C@]2(C)[C@H](C)CC[C@]3(CCC(=O)[C@H]32)[C@@H](C)[C@@H]1O [Retapamulin],-0.57
17,CCC(=O)NS(=O)(=O)c1ccc(-c2c(-c3ccccc3)noc2C)cc1 [Parecoxib Sodium],1.38
18,CC(C(=O)O)c1ccc2c(c1)Cc1cccnc1O2 (stereo not given) [Pranoprofen],-0.22
19,CC[C@H]1OC(=O)[C@H](C)[C@@H](O[C@H]2C[C@@](C)(OC)[C@@H](O)[C@H](C)O2)[C@H](C)[C@@H](O[C@@H]2O[C@H](C)C[C@H](N(C)C)[C@H]2O)[C@](C)(O)C[C@@H](C)CN(C)[C@H](C)[C@@H](O)[C@]1(C)O [Azithromycin Dihydrate],0.05
20,CC(C)N1CCN(c2ccc(OCC3COC(Cn4cncn4)(c4ccc(Cl)cc4Cl)O3)cc2)CC1 (stereo not given) [Terconazole],-0.76

row,SMILES,z-score of subpopulation abundance
1,Cc1c(-c2ccc(O)cc2)n(Cc2ccc(OCCN3CCCCCC3)cc2)c2ccc(O)cc12 [Bazedoxifene Acetate],-0.12
2,CC(=O)NO [Acetohydroxamic acid],0.57
3,CN(Cc1cnc2nc(N)nc(N)c2n1)c1ccc(C(=O)N[C@@H](CCC(=O)O)C(=O)O)cc1 [Methotrexate],6.68
4,CO/N=C(\C(=O)N[C@@H]1C(=O)N2C(C(=O)O)=C(COC(N)=O)CS[C@H]12)c1ccco1 [Cefuroxime sodium],-0.76
5,CCCCc1oc2ccc(NS(C)(=O)=O)cc2c1C(=O)c1ccc(OCCCN(CCCC)CCCC)cc1 [Dronedarone HCl],1.2
6,Nc1ccc(S(=O)(=O)Nc2nccs2)cc1 [Sulfathiazole],-0.09
7,CCCN(CCC)CCc1cccc2c1CC(=O)N2 [Ropinirole HCl],0.65
8,COc1cc(NC(C)CCCN)c2ncccc2c1 (stereo not given) [Primaquine Diphosphate],-0.43
9,CN(C)CCc1c[nH]c2ccc(CS(=O)(=O)N3CCCC3)cc12 [Almotriptan Malate],-0.69
10,C/C(=C\C(=O)OCCCCCCCCC(=O)O)C[C@@H]1OC[C@H](C[C@@H]2O[C@H]2[C@@H](C)[C@H](C)O)[C@@H](O)[C@H]1O [Mupirocin calcium],-0.37
11,O=C(O)c1cn(C2CC2)c2cc(N3CCNCC3)c(F)cc2c1=O [Ciprofloxacin hydrochloride hydrate],-0.26
12,Oc1c(Cl)cc(Cl)c2cccnc12 [Chloroxine],21.7
13,CCCN[C@H]1CCc2nc(N)sc2C1 [Pramipexole],0.63
14,COC(=O)C1=C(C)NC(C)=C(C(=O)OCCN2CCN(C(c3ccccc3)c3ccccc3)CC2)C1c1cccc([N+](=O)[O-])c1 (stereo not given) [Manidipine],2.76
15,C#C[C@]1(OC(C)=O)CC[C@H]2[C@@H]3CCC4=C[C@@H](OC(C)=O)CC[C@@H]4[C@H]3CC[C@@]21C [Ethynodiol diacetate],0.67
16,O=C(Nc1cc(Cl)cc(Cl)c1O)c1c(O)c(Cl)cc(Cl)c1Cl [Oxyclozanide],1.03
17,C=C1CCC2C(C)(CO)C(O)CCC2(C)C1CC=C1C=COC1=O (stereo not given) [Dehydroandrographolide],1.67
18,CCN(CC)CCOc1ccc2c(c1)C(=O)c1cc(OCCN(CC)CC)ccc1-2 [Tilorone dihydrochloride],-0.65
19,CN(C)CCC[C@@]1(c2ccc(F)cc2)OCc2cc(C#N)ccc21 [Escitalopram Oxalate],-0.1
20,C=CC1=C(C(=O)O)N2C(=O)[C@@H](NC(=O)/C(=N\OCC(=O)O)c3csc(N)n3)[C@H]2SC1 [Cefixime],-0.16
